Measured values published in PubChem BioAssay (NCI).
This is part of a sample that, as a whole, favours compounds with a hit. Of some 83,000 tested, about 20% had one in any assay.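 Cell lines were cultured in 96-well plates, exposed to a single compound concentration, and assessed for percent growth 48 hours later.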 Unmarked numbers belong to inactive results. Activity calls are given as the source filed them. How the source made its calls: active means growth percent below 10; inactive means the rest.

Key:
Assay in all cases: NCI-60 one-dose screen, 48 h (100 = growth as untreated, 0 = no growth, -100 = all killed)
Conditions in all cases: 10 µM unless noted
NCI-H23 lung = tested on: NCI-H23 lung
NCI-H226 lung = tested on: NCI-H226 lung
NCI-H322M lung = tested on: NCI-H322M lung
HOP-62 NSCLC = tested on: HOP-62 NSCLC
HOP-92 NSCLC = tested on: HOP-92 NSCLC
A549/ATCC NSCLC = tested on: A549/ATCC NSCLC
786-0 renal = tested on: 786-0 renal
COLO 205 colon = tested on: COLO 205 colon
DU-145 prostate = tested on: DU-145 prostate
K-562 leukemia = tested on: K-562 leukemia
MALME-3M melanoma = tested on: MALME-3M melanoma
MDA-MB-231 breast = tested on: MDA-MB-231 breast
RXF 393 renal = tested on: RXF 393 renal
SF-268 CNS = tested on: SF-268 CNS
SF-539 CNS = tested on: SF-539 CNS
UACC-257 melanoma = tested on: UACC-257 melanoma
M14 melanoma = tested on: M14 melanoma
NCI-H522 lung = tested on: NCI-H522 lung
SF-295 CNS = tested on: SF-295 CNS

| Structure (SMILES) | growth (NCI-H23 lung) | growth (NCI-H226 lung) | growth (NCI-H322M lung) | growth (HOP-62 NSCLC) | growth (HOP-92 NSCLC) | growth (A549/ATCC NSCLC) | growth (786-0 renal) | growth (COLO 205 colon) | growth (DU-145 prostate) | growth (K-562 leukemia) | growth (MALME-3M melanoma) | growth (MDA-MB-231 breast) | growth (RXF 393 renal) | growth (SF-268 CNS) | growth (SF-539 CNS) | growth (UACC-257 melanoma) | growth (M14 melanoma) | growth (NCI-H522 lung) | growth (SF-295 CNS) |
| --- | --- | --- | --- | --- | --- | --- | --- | --- | --- | --- | --- | --- | --- | --- | --- | --- | --- | --- | --- |
| O=C(CS)OCC(COC(=O)CS)(COC(=O)CS)COC(=O)CS | 85% | 98.1% | 58.3% | 105% | 108% | 93.9% | 103% | 105% | 95.3% | 34.3% | 89.6% | 104% | 98.8% | 82.7% | 98.4% | 59.3% | 18.1% | – | – |
| Cc1cc(C)cc(Nc2cc(C)nc3nc(C(F)(F)F)nn23)c1 | 40% | 37.8% | 25% | 47.8% | 69.8% | 27.5% | 36.6% | 16.7% | 38.1% | 20.2% | 45.5% | 50.1% | 52.1% | 28.7% | 4.14% (active) | 30.7% | 24% | 6.54% (active) | – |
| COC(=O)c1cc(Cl)cc([N+](=O)[O-])c1O | 111% | 97.9% | 115% | 104% | 83.8% | 105% | 108% | 115% | – | 68.9% | 114% | 123% | 97.1% | 112% | 107% | 100% | 94.9% | 99.5% | 101% |
| CNCc1cccc2c1OCCOCCOCCC(C)S(=O)(=O)c1ccc(cc1)-c1cnc(N)c(n1)C(=O)N2 (stereo unspecified) | 77.9% | 31.6% | 67% | 37.7% | 80.3% | 33% | 10.6% | 33.7% | 24.1% | 7.1% (active) | 75.3% | 57.4% | 16.4% | 54.2% | 25% | 50.6% | 52% | 34.4% | 98.8% |
| Nc1cccc(S(=O)(=O)c2cccc(N)c2)c1 | 111% | 107% | 124% | 111% | 97% | 111% | 108% | 117% | – | 10.5% | 115% | 105% | 138% | 107% | 113% | 119% | 107% | 111% | 100% |
| NC(N)=N/N=C\c1cccc(OCc2ccccc2)c1 | 79.5% | 86.2% | 91.7% | 79.6% | 40.9% | 87.9% | 79.6% | -70.9% (active) | 101% | 27.1% | 85.8% | 76% | 62.1% | – | 77.5% | 70.8% | 59.7% | 61.8% | 85.1% |
| C=CCn1c(SCC(=O)Nc2ccc(/C(C)=N\O)cc2)nnc1-c1cc(-c2ccc(Cl)cc2)nc2ccccc12 | 24.1% | 50.7% | 26.2% | 49.6% | 50.4% | 19.4% | 23% | 27.8% | 48.5% | 13.4% | 71.7% | 35% | 47% | 38.2% | 15.8% | 47.9% | 20.4% | 22.4% | – |
| Nc1ncnc2c1N=C(c1ccc(F)cc1)CC(c1sc(Cl)nc1Cl)N2 (stereo unspecified) | 92.9% | 90.1% | 106% | 105% | 71% | 92.4% | 92.6% | 104% | 98.8% | – | 111% | 88.2% | 78.3% | 85.4% | 85.7% | 91% | 109% | 88.7% | 95.8% |
| COC(=O)C1(C)COP(=O)(NC23CC4CC(CC(C4)C2)C3)OC1 (stereo unspecified) | 106% | 108% | 99% | 99% | 83.6% | 99.7% | 102% | 103% | 95.4% | 106% | – | 119% | 107% | 104% | 110% | 101% | 104% | 89.5% | 104% |
| COc1ccc(-c2nc(-c3cc(OC)cc(OC)c3)[nH]c2-c2ccc(OC)cc2)cc1 | 39.1% | 48.7% | 60.6% | 91.8% | 23.7% | 46.7% | 63.8% | 34.2% | 78.5% | 16.3% | 70.9% | 58.7% | 54.5% | 88.6% | 80.5% | 62.9% | 49.7% | 20.9% | – |
| NCCCOc1cc2ccccc2cc1C(=O)NCCCOc1cc2ccccc2cc1C(=O)Nc1ccc(Cl)cc1O | -67.6% (active) | -85.8% (active) | -51.9% (active) | -100% (active) | -75.9% (active) | -75.2% (active) | -82.4% (active) | -54.1% (active) | -21.3% (active) | – | -82.5% (active) | -87.9% (active) | -96.5% (active) | -27.8% (active) | -93.7% (active) | -69.2% (active) | -74.6% (active) | -65.1% (active) | – |
| O=C1OCC2=C1C(c1ccc(Cl)c(Cl)c1)c1cc3c(cc1N2CCO)CCC3 (stereo unspecified) | 31.5% | 24% | 42% | 38.9% | 82% | 21.6% | 27.5% | 6.1% (active) | 7.85% (active) | 19.7% | – | 8.3% (active) | 21% | 44.3% | -10.2% (active) | 60.2% | 12.1% | -14.8% (active) | -9.42% (active) |
| Nc1n[nH]c2ccc([C@@H]3Nc4c(F)cc5[nH]ncc5c4[C@H]4C5CCC(C5)[C@@H]34)cc12 (stereo partly specified) | 37.8% | 18.4% | 33.8% | 37.8% | 30.5% | 17.1% | 40.4% | -0.831% (active) | 3.59% (active) | 13.9% | 32.7% | 4.87% (active) | -0.647% (active) | 36.1% | -39% (active) | 62.1% | 9.46% (active) | 6.67% (active) | – |
| CC(=O)OC1Oc2ccccc2-c2oc3nc(=N)n(C)c-3cc21 (stereo unspecified) | 103% | 117% | 123% | 91.9% | 99.1% | 119% | 103% | 119% | 191% | 94.9% | 119% | 112% | 144% | 251% | 102% | 113% | 98.7% | 98.1% | 125% |
| O=C(Nc1ccc(Cl)c(C(F)(F)F)c1)c1ccc(Nc2ccc(Cl)nn2)cc1 | 48.4% | 84.2% | 92.9% | 86.1% | 82.8% | 44.3% | 50.9% | 81.6% | 76.7% | 44.2% | 106% | 59.3% | 47.8% | 80.7% | 68.1% | 74.6% | 57.4% | – | – |
| CCCCCCCCCCCCCCCC1=NCC[N+]1(CCO)CCO | 53.7% | 73.4% | 84.7% | 57.7% | 5.24% (active) | 50% | 55.5% | 82.8% | – | 1.44% (active) | 108% | 36.7% | 34.9% | – | 73.3% | 102% | 7.86% (active) | 40.8% | 76.7% |
